# Only some compounds are listed: those with a hit (about 8.7% of all), similar ones and a draw of the others.
# HP1b chromo inh = HTS for Inhibitors of HP1-beta Chromodomain Interactions with Methylated Histone Tails; Potency, µM (top dose mostly 114 µM), inactives show top-dose activity change, negative = inhibition, most hits filed as inhibitors; 390,000 compounds, 0.56% hits; AlphaScreen HP1-beta / biotin-H3K9me3 peptide binding; note: nearly all actives have a fitted effect of over 70% in size
#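 Compound inhibition of the preformed complex between 50 nM HP1-beta and 50 nM biotinylated H3K9me3 peptide was read by AlphaScreen. Buffer was PBS pH 7.4 with 0.01% Tween-20. Incubations ran 30 min at room temperature, with 10 ug/mL donor/acceptor beads.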
# 12-LOX inh = Primary qHTS assay for inhibitors of human arachidonate 12S-lipoxygenase (ALOX12): Round 2. purified 12hLO, xylenol orange hydroperoxide absorbance. AID 1671190, 2021. Potency, µM (doses to about 108 µM), inactives show top-dose activity change, negative = inhibition, actives largely listed as inhibitors. 580,000 compounds, 1.1% hits. Polyunsaturated fatty acid lipoxygenase ALOX12 (Homo sapiens), P18054; note: % is set by controls: 0 for no effect and ±100 for the full control effect
# Target sequence (P18054 whole entry, looked up): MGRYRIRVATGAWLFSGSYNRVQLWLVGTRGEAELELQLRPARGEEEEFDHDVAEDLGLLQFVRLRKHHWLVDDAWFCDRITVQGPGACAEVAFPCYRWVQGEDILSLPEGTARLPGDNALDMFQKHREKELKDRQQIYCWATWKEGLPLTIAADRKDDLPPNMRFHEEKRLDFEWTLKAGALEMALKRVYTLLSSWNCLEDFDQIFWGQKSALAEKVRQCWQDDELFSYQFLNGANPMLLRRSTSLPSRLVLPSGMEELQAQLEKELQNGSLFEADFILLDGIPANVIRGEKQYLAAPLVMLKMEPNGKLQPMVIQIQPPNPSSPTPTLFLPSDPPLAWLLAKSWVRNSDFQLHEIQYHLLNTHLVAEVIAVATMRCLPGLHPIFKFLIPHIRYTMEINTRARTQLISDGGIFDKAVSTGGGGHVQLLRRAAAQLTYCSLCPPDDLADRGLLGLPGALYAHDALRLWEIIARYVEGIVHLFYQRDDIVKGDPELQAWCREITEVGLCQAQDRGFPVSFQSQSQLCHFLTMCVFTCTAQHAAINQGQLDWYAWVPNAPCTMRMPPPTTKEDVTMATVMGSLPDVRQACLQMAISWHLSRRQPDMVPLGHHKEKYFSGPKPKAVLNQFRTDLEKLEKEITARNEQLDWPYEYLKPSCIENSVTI
#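 Purified human 12hLO at 150 nM in 25 mM Hepes, 0.01% Triton X-100, pH 7.0, preincubated 15 min at room temperature with compound. Reaction started with 40 uM arachidonic acid, 30 min at room temperature. Hydroperoxide measured by Fe-xylenol orange, 573/405 nm absorbance ratio.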
# BAZ2B block = qHTS Assay for Inhibitors of BAZ2B; Bromodomain adjacent to zinc finger domain protein 2B (Homo sapiens), Q9UIF8; AlphaScreen BAZ2B-H3K14Ac peptide displacement; Potency, µM (highest dose often 114 µM), for the others: at the top dose activity change, negative = inhibition, actives largely listed as inhibitors; 360,000 compounds, 4.4% hits; note: % is set by controls: 0 for no effect and ±100 for the full control effect; nearly all actives have a fitted effect of over 60% in size
#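 Multi-concentration screen (max 110 uM) measuring displacement of acetylated histone H3 peptide from BAZ2B by AlphaScreen, using 50 nM protein, 50 nM peptide and 10 ug/mL streptavidin donor plus Ni-chelate acceptor beads.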
# G9a block = qHTS Assay for Inhibitors of Histone Lysine Methyltransferase G9a | G9a H3K9 monomethylation, AlphaScreen, 2 h | Potency, µM (highest dose often 102 µM), inactives show at the top dose activity, negative = inhibition, actives largely listed as inhibitors | AID 504332, 2011 | 350,000 compounds, 8.8% hits; note: % is set by controls: 0 for no effect and ±100 for the full control effect; nearly all actives have a fitted effect of over 75% in size
#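 Chemiluminescent proximity detection of H3K9 monomethylation, read after 10 min bead incubation in the dark. Reaction: 20 nM G9a, 500 nM biotin-H3K9 peptide, 20 uM SAM cofactor, 2 h, room temperature, following 15 min enzyme-compound preincubation.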
# Sfp PPTase inh = qHTS Assay for Inhibitors of Bacillus subtilis Sfp phosphopantetheinyl transferase (PPTase) | 4'-phosphopantetheinyl transferase ffp (Bacillus subtilis), Q9F4F7 | Biochemical Sfp PPTase activity, qHTS | Potency, µM, for the others: largest response in the series, negative = inhibition, actives largely listed as inhibitors | 310,000 compounds, 3.5% hits;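 note: the enzyme is Sfp with the accession as filed and its product quenches rhodamine fluorescence; 0% = enzyme reaction without inhibitor and -100% = no enzyme wells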
#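 Buffer: 50 mM Hepes-Na pH 7.6, 10 mM MgCl2, 0.01% Nonidet P-40, 0.01% BSA. Enzyme 15 nM, pre-exposed to compound 15 min; substrates then added and fluorescence change tracked over 30 min.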
# JMJD2A Tudor inh = qHTS Assay for Inhibitors of JMJD2A-Tudor Domain | Lysine-specific demethylase 4A (Homo sapiens), O75164 | AlphaScreen JMJD2A-Tudor / H3K4me3 peptide binding | Potency, µM (series often up to 114 µM), for inactives: at the top dose activity change, negative = inhibition, hits mostly inhibitors | 390,000 compounds, 4.4% hits; note: % is set by controls: 0 for no effect and ±100 for the full control effect; nearly all actives have a fitted effect of over 50% in size
# Starred values were filed as active, the others as inactive; ? = inconclusive; . = no result given; ! = not active in a repeat; [ ] = remark or other dose. Calls come from the whole dose curve; as a rule, active = well fitted curve in the direction sought with a large enough effect; inconclusive = small, poorly fitted or top-dose-only effect, or another doubt; inactive = no such curve, though single readings can be large; an effect the other way counts as inactive or inconclusive. Potency is the fitted concentration of half-maximal effect.
SMILES,HP1b chromo inh,12-LOX inh,BAZ2B block,G9a block,Sfp PPTase inh,JMJD2A Tudor inh
Cc1sc2nc(SCC(=O)NCc3ccco3)n(-c3ccccc3)c(=O)c2c1C,19%,-5%,7%,18%,8%,-13%
COc1cc(NC(=O)c2nccnc2C(=O)O)cc(OC)c1,16%,4.5µM*,?,22µM*,-6%,40µM*
Cc1cccc(CS(=O)(=O)N2CCC(C(=O)Nc3ccc(CSc4ccccc4)cc3)CC2)c1,.,19%,.,.,.,.
O=C1CCC2(CC1)NC(=O)N(c1ccccc1)N2,37%,?,-11%,7.1µM*,10%,-6%[11.4 µM]
Cc1ccccc1OCc1ccc(-c2nc(C#N)c(N3CCC(C(N)=O)CC3)o2)o1,-5%,?,?,10µM*,.,?
CCCC(C)NC(=O)N1CCN(C(=O)Cc2c[nH]c3ccccc23)CC1 (centres undefined),.,-32%,.,.,.,.
CCOC(=O)C1=C(C)NC(=O)CC1c1cc2c(cc1[N+](=O)[O-])OCO2 (centres undefined),23%,-3%,.,22µM*,?,-31%
COCCOC1CCN(C(=O)c2cc(C)n(CCOC)c2C)CC1,.,92%,.,.,.,.
C=C(C)COc1ccc2c(=O)c(Oc3ccccc3Br)c(C)oc2c1,.,-58%,.,.,.,.
CCOc1cc(C(=O)Nc2ccc(N3CCN(C(C)=O)CC3)cc2)cc(OCC)c1OCC,22%,7%,-32%,?,13%,-9%
COc1ccc(N2CCN(C(=O)CSc3nc4c(c(=O)n(C)c(=O)n4C)n3C(C)C)CC2)cc1,3%,15%,-9%,50µM*,11%,-22%
COc1cc2[nH]c3c(N4CCN(c5ccccn5)CC4)ncnc3c2cc1OC,-9%,.,?,45µM*,10%,-28%
CSc1ccc(C(c2c(C(=O)O)[nH]c3ccccc23)c2c(C(=O)O)[nH]c3ccccc23)cc1,15%,-12%,50µM*,21%[0.501 µM],25%,-19%
O=C1[C@@H]2C(Cc3ccc(O)cc3)NC3(C(=O)Nc4ccc(F)cc43)[C@@H]2C(=O)N1c1ccccc1 (some centres undefined),-17%,-5%,-37%,79µM*,-1%,79µM*
CCC(C)NC(=O)COC(=O)Cc1sc(N)nc1-c1ccc(C)cc1 (centres undefined),-14%,-14%,-12%,-10%[59 µM],-74%,-20%
CC(C)Cn1c(C(C)C)nc([N+](=O)[O-])c1Sc1ccc(Cl)cn1,29%,?,-8%,?,-3%,-12%[57.1 µM]
O=[N+]([O-])c1ccc(S(=O)(=O)Nc2ccc(S(=O)(=O)N3CCCC3)cc2)cc1,14%,0%,-21%,35µM*,-6%,-1%
Cc1cc(OCC(=O)N2CCC[C@@H]2C(=O)O)c2c(C)c(C)c(=O)oc2c1,28%,31%,-29%,-6%,16%,-19%
Cc1ccc(C2CC(=O)NC(SCc3ccccc3)=C2C#N)o1 (centres undefined),-11%,.,32µM*,?,?,?
COc1cccc(NC(=O)CN(C)C(C)C(=O)Nc2ccc(C(C)=O)cc2)c1 (centres undefined),22%,0%,-19%,-1%,15%,-17%
CC1=CCC2C(C1)C2(C)C (centres undefined),.,79µM*,.,.,.,.
CCOC(=O)C1=C(C)N(c2ccccc2)C(=O)/C1=C\c1ccc(O)c(OC)c1,?,?,?,3.2µM*,6.3µM*,5µM*
Cc1occc1C(=O)N/N=C/C1=C(N2CCOCC2)C(=C\c2ccc(Cl)cc2)/CC1,54%,-13%,11%,21%,18%,-7%
CCOc1cccc(NC(=O)/C(C#N)=C/c2cccnc2)c1,19%,-4%,-5%,-5%[59 µM],15%,-13%
COCc1ccc(O)c2ncccc12,51%,23%,1.8µM*,?,-3%,40µM*
SMILES,HP1b chromo inh,12-LOX inh,BAZ2B block,G9a block,Sfp PPTase inh,JMJD2A Tudor inh
Nc1nc(CN2CCCCCC2)nc(Nc2ccccc2)n1,13%,-6%,10µM*,?,-13%,20µM*
CCCc1nnc(NC(=O)c2nc(S(=O)(=O)Cc3ccc(C)cc3)ncc2Cl)s1,55%,?,-20%,13µM*,-14%,-16%
CCc1ccc2oc(C(=O)N(Cc3ccc(Cl)cc3)C3CCS(=O)(=O)C3)cc(=O)c2c1 (centres undefined),.,-1%,.,.,.,.
C=CCN(CC=C)S(=O)(=O)c1ccc(NC(=S)NC(=O)c2ccc(-c3ccccc3)cc2)cc1,-8%,3.2µM*,-26%,-30%[2.33 µM],?,-30%
CCN(C(=S)Nc1cccnc1)c1ccccc1,18%,-6%,-17%,-37%,-20%,-3%
Cc1ccnc(NC(=S)NC(=O)c2ccco2)c1,31%,?,-35%,-13%,?,-19%
COc1cc(CNC(C)c2ccccc2)cc(Br)c1OCc1ccccc1 (centres undefined),119%,0%,45%,20%,?,80%
COc1cccc(NC(=O)C2C3C=CC4(O3)C2C(=O)N(CCCN2CCC(C)CC2)C4C(=O)NC2CCCCC2)c1 (centres undefined),47%,-14%,-1%,45µM*,21%,-1%
COc1ccc(/C=C2\SC(=S)N(CCC(=O)N3CCOCC3)C2=O)cc1,4%,11%,14%,43%[12.7 µM],11%,-13%
Cn1ccnc1-c1nc2ccccc2[nH]c1=O,20%,7%[57.4 µM],18µM*,2.5µM*,9%,35µM*
O=C(CN1CCCN(S(=O)(=O)c2ccc(F)cc2)CC1)Nc1cccc(F)c1,42%,-23%,0%,32µM*,-11%,-13%
O=C(COc1coc(CN2CCc3ccccc32)cc1=O)N1CCCCC1,9%,-9%,-5%,71µM*,.,-22%
S=C(Nc1ccc(Cl)cc1)Nc1cccc2cnccc12,-19%,?,-38%,45µM*,?,-21%
O=C(NN1C(=O)/C(=C/C=C/c2ccco2)SC1=S)c1ccncc1,13µM*,50µM*,5.6µM*,4µM*,7.9µM*,14µM*
O=P(O)(O)C(O)(Cc1cccnc1)P(=O)(O)O,.,-17%[57.4 µM],.,18µM*,13%,.
CC1CCCCN1S(=O)(=O)c1cccc2cccnc12 (centres undefined),21%,-2%,-6%,32µM*,6%,-15%
CN(C)c1ccc(NC(=O)CN2CCN(CC(=O)Nc3ccc(Br)cc3)CC2)cc1,20%[57 µM],-22%,-15%,8.9µM*,.,-23%
O=[N+]([O-])c1ccc(O)c(NC(=S)Nc2ccccc2)c1,?,-22%,-38%,4.5µM*,50µM*,?
CCN1CCN(c2ccc(NC(=O)c3ccc4c(c3)[nH]c(=O)n4Cc3ccc(F)cc3)cc2)CC1,-6%,-21%,?,50µM*,16%,?
Cc1ccc(NC(=S)NCc2ccccc2)c(C)c1,42%,0%,-30%,-8%,14%,-21%
CCOc1cc(CNc2ccc(N3CCN(C(C)=O)CC3)cc2)cc(Br)c1OC,?,?,32µM*,28µM*,?,35µM*
COc1ccccc1C(=O)CSc1nccn1C,-5%,?,-5%,?,56µM*,-20%
COC(=O)[C@@H]1Cc2ncn(Cc3ccccc3)c2CN1C(=O)COc1ccccc1,.,7%[176 µM],.,.,.,.
COc1ccccc1Oc1c(C)oc2cc(OCC(=O)Nc3cccc(NC(C)=O)c3)ccc2c1=O,.,-35%,.,.,.,.

# Bioassay records from PubChem.
